Inhibition data for one compound are collected here from ChEMBL document CHEMBL1961873, “Compounds: GSK PKIS; Assays: Nanosyn kinase panel” (2012).

Test [1] has as its target Sphingosine kinase 1 (Homo sapiens) (UniProt Q9NYA1). The settings on record: at 1 µM.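 Note: mean SPHK1 inhibition value reported from the GSK PKIS kinase panel screen.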
Test [2] concerns the target T1, Sphingosine kinase 2 (Homo sapiens) (UniProt Q9NRA0).
T1 sequence (whole entry): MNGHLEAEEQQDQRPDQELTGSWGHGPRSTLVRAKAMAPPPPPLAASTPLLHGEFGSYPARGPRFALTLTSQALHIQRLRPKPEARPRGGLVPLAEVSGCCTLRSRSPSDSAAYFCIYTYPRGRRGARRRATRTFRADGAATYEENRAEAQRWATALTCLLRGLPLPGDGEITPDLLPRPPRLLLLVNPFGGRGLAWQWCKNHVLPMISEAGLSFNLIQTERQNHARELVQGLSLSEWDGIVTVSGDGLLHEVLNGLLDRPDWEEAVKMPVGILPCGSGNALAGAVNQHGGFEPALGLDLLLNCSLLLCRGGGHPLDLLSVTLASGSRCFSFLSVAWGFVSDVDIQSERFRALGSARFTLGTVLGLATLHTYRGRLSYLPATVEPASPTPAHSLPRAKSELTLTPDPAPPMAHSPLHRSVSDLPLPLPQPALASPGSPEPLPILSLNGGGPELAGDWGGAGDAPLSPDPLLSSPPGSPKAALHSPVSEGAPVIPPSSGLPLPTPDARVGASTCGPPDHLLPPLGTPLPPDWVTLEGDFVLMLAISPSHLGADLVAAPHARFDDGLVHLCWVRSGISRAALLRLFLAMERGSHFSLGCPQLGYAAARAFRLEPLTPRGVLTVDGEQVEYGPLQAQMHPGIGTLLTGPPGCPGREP
The note with it: at 0.1 µM.

Test [3] deals with T1, Sphingosine kinase 2 (Homo sapiens). The settings on record: at 1 µM.
Test [4] deals with Casein kinase II subunit alpha (Homo sapiens) (UniProt P68400). The settings on record: at 0.1 µM.
Casein kinase II subunit alpha (Homo sapiens), sequence (P68400 whole entry, looked up): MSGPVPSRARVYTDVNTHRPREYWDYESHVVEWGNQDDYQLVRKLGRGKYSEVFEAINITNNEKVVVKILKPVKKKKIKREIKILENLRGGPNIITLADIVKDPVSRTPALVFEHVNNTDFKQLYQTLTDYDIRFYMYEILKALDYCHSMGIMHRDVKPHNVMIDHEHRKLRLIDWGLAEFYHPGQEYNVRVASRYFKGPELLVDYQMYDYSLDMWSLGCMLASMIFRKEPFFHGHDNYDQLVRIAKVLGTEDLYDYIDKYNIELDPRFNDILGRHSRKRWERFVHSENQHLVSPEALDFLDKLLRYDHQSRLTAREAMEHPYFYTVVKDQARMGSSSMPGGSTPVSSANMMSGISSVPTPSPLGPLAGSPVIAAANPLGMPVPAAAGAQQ
The target is the same in test [5]. The settings on record: at 1 µM.
Test [6] concerns the target T2, Inhibitor of nuclear factor kappa-B kinase subunit alpha (Homo sapiens) (UniProt O15111).
T2 sequence (whole entry): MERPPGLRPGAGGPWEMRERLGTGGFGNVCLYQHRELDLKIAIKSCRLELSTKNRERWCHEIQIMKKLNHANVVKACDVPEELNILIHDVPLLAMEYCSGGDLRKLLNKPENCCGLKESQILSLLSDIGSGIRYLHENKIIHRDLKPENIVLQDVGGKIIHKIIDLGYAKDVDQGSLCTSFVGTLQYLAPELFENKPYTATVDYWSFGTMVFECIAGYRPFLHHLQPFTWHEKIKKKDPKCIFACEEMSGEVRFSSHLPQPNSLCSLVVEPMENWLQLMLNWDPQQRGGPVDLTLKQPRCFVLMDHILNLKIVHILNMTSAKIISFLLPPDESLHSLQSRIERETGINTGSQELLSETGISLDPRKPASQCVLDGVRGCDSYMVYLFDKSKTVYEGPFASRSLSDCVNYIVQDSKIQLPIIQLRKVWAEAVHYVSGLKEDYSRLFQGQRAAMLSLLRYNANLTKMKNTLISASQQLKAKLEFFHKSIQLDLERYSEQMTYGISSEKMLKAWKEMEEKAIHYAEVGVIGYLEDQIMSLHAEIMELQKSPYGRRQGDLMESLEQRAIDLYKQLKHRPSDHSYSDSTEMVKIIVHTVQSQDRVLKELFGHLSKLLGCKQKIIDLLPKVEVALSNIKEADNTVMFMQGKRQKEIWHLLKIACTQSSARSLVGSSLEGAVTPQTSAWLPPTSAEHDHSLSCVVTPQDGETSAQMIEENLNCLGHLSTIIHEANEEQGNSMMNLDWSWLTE
The settings on record: at 0.1 µM.

In test [7] the target is T2, Inhibitor of nuclear factor kappa-B kinase subunit alpha (Homo sapiens). The settings on record: at 1 µM.
Test [8] has as its target T3, Inhibitor of nuclear factor kappa-B kinase subunit beta (Homo sapiens) (UniProt O14920).
T3 sequence (whole entry): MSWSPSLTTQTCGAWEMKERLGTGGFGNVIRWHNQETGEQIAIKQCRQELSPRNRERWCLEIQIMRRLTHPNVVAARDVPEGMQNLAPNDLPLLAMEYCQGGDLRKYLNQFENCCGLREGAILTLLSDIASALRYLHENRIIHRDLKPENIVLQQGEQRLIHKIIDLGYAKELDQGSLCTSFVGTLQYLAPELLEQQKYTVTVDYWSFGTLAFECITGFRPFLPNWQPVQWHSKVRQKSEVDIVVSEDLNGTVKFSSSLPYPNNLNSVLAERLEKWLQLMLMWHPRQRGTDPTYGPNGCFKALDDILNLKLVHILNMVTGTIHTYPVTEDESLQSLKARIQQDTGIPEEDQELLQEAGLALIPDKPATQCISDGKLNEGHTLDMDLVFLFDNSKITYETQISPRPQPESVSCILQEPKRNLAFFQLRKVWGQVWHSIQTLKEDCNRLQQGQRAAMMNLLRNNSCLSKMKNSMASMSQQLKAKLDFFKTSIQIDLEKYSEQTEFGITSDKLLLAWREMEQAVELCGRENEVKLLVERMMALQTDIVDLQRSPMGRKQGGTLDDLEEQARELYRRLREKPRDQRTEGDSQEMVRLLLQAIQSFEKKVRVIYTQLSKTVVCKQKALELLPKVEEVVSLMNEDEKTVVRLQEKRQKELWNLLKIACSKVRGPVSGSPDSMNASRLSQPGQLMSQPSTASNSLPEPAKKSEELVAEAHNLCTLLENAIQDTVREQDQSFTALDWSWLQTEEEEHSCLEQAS
The settings on record: at 0.1 µM.

Test [9] has as its target T3, Inhibitor of nuclear factor kappa-B kinase subunit beta (Homo sapiens). The note with it: at 1 µM.
Test [10] addresses T4, Inhibitor of nuclear factor kappa-B kinase subunit epsilon (Homo sapiens) (UniProt Q14164).
T4 sequence (whole entry): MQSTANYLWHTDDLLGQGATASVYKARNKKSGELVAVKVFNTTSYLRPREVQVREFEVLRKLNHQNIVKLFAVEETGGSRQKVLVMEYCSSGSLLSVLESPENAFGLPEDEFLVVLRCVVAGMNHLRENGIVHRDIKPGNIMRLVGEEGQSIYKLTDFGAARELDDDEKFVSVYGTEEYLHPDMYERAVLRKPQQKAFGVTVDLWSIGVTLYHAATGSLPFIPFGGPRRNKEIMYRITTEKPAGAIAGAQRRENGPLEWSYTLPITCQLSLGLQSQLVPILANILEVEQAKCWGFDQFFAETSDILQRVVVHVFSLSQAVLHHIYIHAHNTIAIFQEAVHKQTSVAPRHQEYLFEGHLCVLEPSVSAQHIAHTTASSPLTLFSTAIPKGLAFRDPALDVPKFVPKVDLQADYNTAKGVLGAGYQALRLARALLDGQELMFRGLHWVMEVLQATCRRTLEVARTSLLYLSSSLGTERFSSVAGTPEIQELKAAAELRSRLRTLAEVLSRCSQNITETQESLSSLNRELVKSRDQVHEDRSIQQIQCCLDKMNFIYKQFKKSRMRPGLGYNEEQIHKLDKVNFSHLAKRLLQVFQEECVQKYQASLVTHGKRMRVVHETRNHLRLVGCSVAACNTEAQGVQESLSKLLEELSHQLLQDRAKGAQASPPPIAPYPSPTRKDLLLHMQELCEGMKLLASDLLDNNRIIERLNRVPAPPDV
The settings on record: at 0.1 µM.

Test [11] has as its target T4, Inhibitor of nuclear factor kappa-B kinase subunit epsilon (Homo sapiens). The settings on record: at 1 µM.
Test [12] deals with T5, Serine/threonine-protein kinase Nek1 (Homo sapiens) (UniProt Q96PY6).
T5 sequence (whole entry): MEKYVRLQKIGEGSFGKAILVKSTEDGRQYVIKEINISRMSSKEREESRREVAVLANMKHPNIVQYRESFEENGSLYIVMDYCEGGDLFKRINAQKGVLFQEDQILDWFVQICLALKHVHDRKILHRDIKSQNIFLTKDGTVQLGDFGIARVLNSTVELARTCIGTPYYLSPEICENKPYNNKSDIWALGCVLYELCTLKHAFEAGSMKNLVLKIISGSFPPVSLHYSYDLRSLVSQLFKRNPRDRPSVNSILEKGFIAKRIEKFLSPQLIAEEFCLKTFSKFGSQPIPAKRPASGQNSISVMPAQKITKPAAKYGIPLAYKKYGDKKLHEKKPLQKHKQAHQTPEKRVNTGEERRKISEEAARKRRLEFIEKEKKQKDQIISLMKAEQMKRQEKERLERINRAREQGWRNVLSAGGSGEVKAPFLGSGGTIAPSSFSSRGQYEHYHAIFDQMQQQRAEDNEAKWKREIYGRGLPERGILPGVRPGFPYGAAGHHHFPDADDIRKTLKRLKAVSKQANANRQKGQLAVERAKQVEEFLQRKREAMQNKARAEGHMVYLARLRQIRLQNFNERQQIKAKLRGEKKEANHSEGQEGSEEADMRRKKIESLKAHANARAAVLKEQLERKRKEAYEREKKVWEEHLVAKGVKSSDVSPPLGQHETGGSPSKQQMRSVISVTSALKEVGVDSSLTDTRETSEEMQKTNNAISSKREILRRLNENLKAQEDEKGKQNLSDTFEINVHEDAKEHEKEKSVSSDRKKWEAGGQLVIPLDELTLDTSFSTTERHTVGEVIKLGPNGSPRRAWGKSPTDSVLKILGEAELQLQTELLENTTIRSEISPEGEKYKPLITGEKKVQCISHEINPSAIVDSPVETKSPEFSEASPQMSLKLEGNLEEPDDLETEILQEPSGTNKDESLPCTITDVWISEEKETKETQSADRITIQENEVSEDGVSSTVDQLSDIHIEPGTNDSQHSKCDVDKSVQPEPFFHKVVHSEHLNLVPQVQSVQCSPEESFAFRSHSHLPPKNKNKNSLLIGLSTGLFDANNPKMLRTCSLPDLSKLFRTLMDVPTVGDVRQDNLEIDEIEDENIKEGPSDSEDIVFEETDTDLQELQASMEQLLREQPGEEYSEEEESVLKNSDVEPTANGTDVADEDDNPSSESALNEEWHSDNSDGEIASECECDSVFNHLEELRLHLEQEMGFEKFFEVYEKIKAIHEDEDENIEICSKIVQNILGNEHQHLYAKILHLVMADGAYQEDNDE
The settings on record: at 0.1 µM.

Test [13] has as its target T5, Serine/threonine-protein kinase Nek1 (Homo sapiens). The settings on record: at 1 µM.
The target of test [14] is T6, Serine/threonine-protein kinase Nek2 (Homo sapiens) (UniProt P51955).
T6 sequence (whole entry): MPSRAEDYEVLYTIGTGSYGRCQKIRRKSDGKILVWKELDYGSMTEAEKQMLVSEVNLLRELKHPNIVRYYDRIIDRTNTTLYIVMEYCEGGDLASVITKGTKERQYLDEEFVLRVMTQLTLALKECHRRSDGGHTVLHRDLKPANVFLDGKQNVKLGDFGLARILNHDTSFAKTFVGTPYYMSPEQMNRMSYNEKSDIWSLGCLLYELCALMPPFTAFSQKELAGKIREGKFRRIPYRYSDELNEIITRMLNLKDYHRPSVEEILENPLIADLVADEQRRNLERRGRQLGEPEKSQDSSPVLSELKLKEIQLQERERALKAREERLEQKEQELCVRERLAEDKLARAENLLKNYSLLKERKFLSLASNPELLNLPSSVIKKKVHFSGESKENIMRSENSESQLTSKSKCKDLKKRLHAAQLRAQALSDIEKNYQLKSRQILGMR
The settings on record: at 0.1 µM.

The target of test [15] is T6, Serine/threonine-protein kinase Nek2 (Homo sapiens). The note with it: at 1 µM.
The target of test [16] is Serine/threonine-protein kinase Nek6 (Homo sapiens) (UniProt Q9HC98). The settings on record: at 0.1 µM.
Serine/threonine-protein kinase Nek6 (Homo sapiens), sequence (Q9HC98 whole entry): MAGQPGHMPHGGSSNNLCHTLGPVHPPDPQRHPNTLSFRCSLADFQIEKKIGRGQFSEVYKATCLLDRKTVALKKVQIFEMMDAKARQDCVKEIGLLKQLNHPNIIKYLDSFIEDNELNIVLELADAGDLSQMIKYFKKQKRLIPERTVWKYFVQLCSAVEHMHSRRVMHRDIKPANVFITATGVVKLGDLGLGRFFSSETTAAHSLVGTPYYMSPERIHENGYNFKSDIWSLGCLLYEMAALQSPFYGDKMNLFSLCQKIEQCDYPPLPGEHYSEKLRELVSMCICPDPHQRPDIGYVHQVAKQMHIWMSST
The target is the same in test [17]. The settings on record: at 1 µM.
The target in test [18] is Serine/threonine-protein kinase Nek7 (Homo sapiens) (UniProt Q8TDX7). The settings on record: at 0.1 µM.
Serine/threonine-protein kinase Nek7 (Homo sapiens), sequence (Q8TDX7 whole entry, looked up): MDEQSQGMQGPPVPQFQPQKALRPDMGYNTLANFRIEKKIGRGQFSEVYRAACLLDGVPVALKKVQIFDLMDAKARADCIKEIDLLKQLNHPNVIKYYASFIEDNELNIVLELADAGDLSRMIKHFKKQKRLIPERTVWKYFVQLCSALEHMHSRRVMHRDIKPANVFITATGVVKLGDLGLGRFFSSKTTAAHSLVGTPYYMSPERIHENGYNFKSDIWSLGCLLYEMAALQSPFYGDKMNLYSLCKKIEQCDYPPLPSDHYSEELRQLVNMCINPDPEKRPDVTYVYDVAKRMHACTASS
The target is the same in test [19]. The settings on record: at 1 µM.
For test [20], the target named is T7, Serine/threonine-protein kinase Nek9 (Homo sapiens) (UniProt Q8TD19).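 Note: reported value is the mean percent inhibition of NEK9.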
T7 sequence (whole entry): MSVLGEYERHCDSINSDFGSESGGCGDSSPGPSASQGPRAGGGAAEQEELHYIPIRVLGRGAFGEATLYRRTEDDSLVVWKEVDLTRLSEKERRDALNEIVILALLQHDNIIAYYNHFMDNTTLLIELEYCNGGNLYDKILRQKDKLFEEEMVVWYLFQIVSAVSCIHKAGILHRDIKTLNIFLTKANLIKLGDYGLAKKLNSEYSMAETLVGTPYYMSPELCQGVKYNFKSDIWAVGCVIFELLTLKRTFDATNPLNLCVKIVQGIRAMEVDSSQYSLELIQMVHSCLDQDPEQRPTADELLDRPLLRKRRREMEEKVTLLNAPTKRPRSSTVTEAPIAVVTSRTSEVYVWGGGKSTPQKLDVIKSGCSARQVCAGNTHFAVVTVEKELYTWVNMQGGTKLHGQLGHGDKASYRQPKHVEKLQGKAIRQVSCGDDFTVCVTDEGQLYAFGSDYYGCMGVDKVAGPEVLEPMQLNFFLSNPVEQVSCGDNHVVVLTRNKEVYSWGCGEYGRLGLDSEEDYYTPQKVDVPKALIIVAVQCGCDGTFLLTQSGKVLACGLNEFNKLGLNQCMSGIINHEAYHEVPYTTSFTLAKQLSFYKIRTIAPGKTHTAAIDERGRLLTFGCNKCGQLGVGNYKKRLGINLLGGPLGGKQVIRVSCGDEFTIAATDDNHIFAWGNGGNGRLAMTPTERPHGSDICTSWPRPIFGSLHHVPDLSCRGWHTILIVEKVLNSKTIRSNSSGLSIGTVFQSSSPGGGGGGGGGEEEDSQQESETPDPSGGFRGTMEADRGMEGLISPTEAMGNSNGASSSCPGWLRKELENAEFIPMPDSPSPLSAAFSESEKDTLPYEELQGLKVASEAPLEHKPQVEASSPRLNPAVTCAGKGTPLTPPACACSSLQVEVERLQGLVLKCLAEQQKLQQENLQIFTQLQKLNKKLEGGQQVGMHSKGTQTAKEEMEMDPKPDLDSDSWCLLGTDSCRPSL
The settings on record: at 0.1 µM.

Sphingosine kinase 1 (Homo sapiens), sequence (Q9NYA1 whole entry): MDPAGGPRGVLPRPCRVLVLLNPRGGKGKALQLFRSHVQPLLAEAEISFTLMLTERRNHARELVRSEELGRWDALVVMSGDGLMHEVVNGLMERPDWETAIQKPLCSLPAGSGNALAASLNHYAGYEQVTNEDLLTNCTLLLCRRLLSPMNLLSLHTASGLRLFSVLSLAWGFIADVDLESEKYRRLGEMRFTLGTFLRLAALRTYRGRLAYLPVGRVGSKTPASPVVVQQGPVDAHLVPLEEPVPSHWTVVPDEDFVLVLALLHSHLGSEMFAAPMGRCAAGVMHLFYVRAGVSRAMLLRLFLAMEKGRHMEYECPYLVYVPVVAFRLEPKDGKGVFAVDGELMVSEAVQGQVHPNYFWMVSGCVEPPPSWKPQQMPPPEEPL

The inhibition is the drop in the measured response relative to a control, in per cent. As for `COc1ccc(-c2oc3ncnc(N)c3c2-c2ccc(NC(=O)Nc3cc(C(F)(F)F)ccc3F)cc2)cc1`, the inhibition was -0.9% in [1]; 0.08% in [2]; 0.05% in test [3]; 6.63% in test [4]; 16.7% in test [5]; 1.18% in test [6]. In addition, the inhibition in test [7] turned out to be 2.5%; in test [8] it was 7.03%; in [9], 5.27%; in test [10], 8.13%; in test [11], 9.69%; in test [12], 5.73%. For the same compound, the inhibition came out at 16.9% in [13]; 5.08% in test [14]; 7.47% in [15]; 2.43% in [16]; 3.73% in test [17]; 3.58% in test [18]. For the same compound, the results for the inhibition in test [19] and in test [20] were -1.9% and 6.04%, respectively.
